# Screening results as filed in PubChem.
# M1 ag parental: counter-screen for M1 agonists: effect in parental CHO-K1 cells; 360,000 compounds, 0.48% hits; AID 602248; activation, % at 3 µM; Fluo-8 calcium fluorescence; scaled to maximal ATP response, vehicle zero; in the data active means activation above about 15%;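 further: untransfected CHO-K1 host cells lacking M1 receptor as counterscreen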
# M1 PAM: positive allosteric modulators of human M1 muscarinic receptor | 360,000 compounds, 0.088% hits | AID 588819 | P11229 | CHO-K1 hM1, Fluo-8 calcium fluorescence, ACh EC20; 0% = ACh EC20, 100% = maximal ACh | activation, % at 3 µM; in the data active means activation above about 19%, passing the limit was not always enough
# Target sequence (P11229 whole entry, looked up): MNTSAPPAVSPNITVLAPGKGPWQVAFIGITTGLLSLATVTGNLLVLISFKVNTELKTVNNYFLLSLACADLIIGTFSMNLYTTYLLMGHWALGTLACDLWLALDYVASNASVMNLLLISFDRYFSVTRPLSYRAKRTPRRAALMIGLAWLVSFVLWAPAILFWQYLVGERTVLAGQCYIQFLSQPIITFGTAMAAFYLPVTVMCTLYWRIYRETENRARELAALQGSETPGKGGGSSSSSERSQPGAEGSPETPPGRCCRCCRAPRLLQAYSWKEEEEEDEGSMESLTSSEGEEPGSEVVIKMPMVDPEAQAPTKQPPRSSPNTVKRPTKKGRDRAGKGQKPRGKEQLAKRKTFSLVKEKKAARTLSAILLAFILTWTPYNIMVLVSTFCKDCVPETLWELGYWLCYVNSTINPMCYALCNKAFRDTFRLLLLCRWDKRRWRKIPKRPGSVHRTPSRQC
# CHO-K1 Ca PAM: counter-screen for M1 PAMs: effect in parental CHO-K1 cells; ATP EC20, Fluo-8 calcium fluorescence; 0% at ATP EC20, 100% at ATP max; activation, % at 3 µM; 360,000 compounds, 0.02% hits;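 active means activation above the run cutoff, the mean activation of all test compounds plus 3 SD, cut at about 40% in these data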;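 further: peak over basal fluorescence ratio in a 140 s read after ATP addition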
# M1 ag: human M1 muscarinic receptor agonism; P11229; CHO-K1 hM1, Fluo-8 calcium fluorescence, agonist mode; 0% DMSO, 100% acetylcholine EC100; activation, % at 3 µM; 360,000 compounds, 0.33% hits; AID 588814;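 active means activation above the run's mean compound activation plus 3 SD, cut at about 16% in these data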;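 further: peak over basal fluorescence ratio within a 140 s kinetic read after compound addition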
# M1 antag: antagonists of human M1 muscarinic receptor. CHO-K1 hM1, Fluo-8 calcium fluorescence, ACh EC80 antagonist. AID 588852. P11229. 360,000 compounds, 1.3% hits. inhibition, % at 3 µM;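 active means percent inhibition above its own plate's cutoff, namely the mean of that plate's compound wells plus 3 SD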;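 further: peak over basal fluorescence ratio during 140 s after agonist addition; 0% = ACh EC80 plus DMSO and 100% = DMSO alone without agonist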
# CHO-K1 Ca antag: nonselective inhibitor or artifact in parental CHO-K1 cells; AID 602250; inhibition, % at 3 µM; ATP-induced calcium, Fluo-8 fluorescence; 360,000 compounds, 0.6% hits;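 active means inhibition above a per-plate cutoff, the plate's mean sample inhibition plus 3 SD, cut at about 24% in these data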;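 further: 0% = DMSO plus EC80 ATP and 100% = DMSO alone without ATP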
# The depositor's hits bear a star. This is a sample that favours compounds with a hit; in the whole collection about 2.3% have one here.
SMILES,M1 ag parental,M1 PAM,CHO-K1 Ca PAM,M1 ag,M1 antag,CHO-K1 Ca antag
COc1ccc(NC(=O)COC(=O)c2c3c(nc4ccccc24)CCCC3)cc1,4,-9,-3,0,32*,2
Cc1cccc(/C=N/NC(=O)c2cc(C3CC3)nc3ccccc23)n1,0,19,-13,6,-12,26*
COCCNC(=O)CN1C(=O)NC2(CCCc3ccccc32)C1=O (centres undefined),0,4,13,0,67*,2
CCOC(=O)c1c(NC(=O)CSc2n[nH]c(-c3ccco3)n2)sc(C)c1C,0,2,-7,-3,4,24*
CN(C)S(=O)(=O)N1CCC(Oc2cccc(C(=O)NC3CCCCC3)c2)CC1,13,-3,7,2,-1,1
Cc1ccc(S(=O)(=O)CCc2nnc(N)s2)cc1,0,1,9,0,6,-4
Cc1ccc2c(cnn2C(=O)CCC(=O)NC2CCCCC2)c1,1,8,32,-3,-8,-19
C/C(Cn1nc([N+](=O)[O-])cc1C)=N\NC(=O)c1ccc(O)cc1O,2,7,23,-5,-9,-24
O=[N+]([O-])c1ccc(NC(=S)NCCc2ccc(F)cc2)cc1,12,-19,-7,-1,33*,38*
C=CCN(C(=O)CN1CCOCC1)c1nc(C)c(-c2ccccc2)s1,0,2,-2,-5,-3,-3
O=C(Nc1cccc(NC(=O)c2ccccc2Cl)c1)c1ccc([N+](=O)[O-])o1,17*,-18,-10,-2,17,4
COc1ccc(NC(=O)CN2CCN(C3c4ccccc4-c4ccccc43)CC2)cc1,2,6,53*,-4,0,-27
CC(NC(=O)Nc1ccc([N+](=O)[O-])cc1)C(c1ccccc1)N1CCOCC1 (centres undefined),49*,-1,4,26*,2,-2
Cc1ccc(S(=O)(=O)Nc2ccccc2F)cc1C(=O)NCc1ccco1,0,-3,-9,-4,13,-5
O=C(CN1CCN(c2ncc(C(F)(F)F)cc2Cl)CC1)N1CCN(c2ncc(C(F)(F)F)cc2Cl)CC1,1,-6,13,0,-6,-8
COc1ccc(CCNC(=O)c2ccc(CN3CCC(Cc4ccccc4)CC3)cc2)cc1,0,-10,12,-7,-1,-1
Cc1ccnc2nc(C(=O)OCC(=O)NC3CCC(C)CC3)nn12 (centres undefined),0,8,3,-4,-13,-7
CC1(C)c2ssc(=S)c2-c2ccccc2N1C(=O)CSC1=NCCS1,0,-12,11,-4,12,-12
CCCCCc1cc(=O)oc2c(C(CCN(CC)CC)c3ccc(N(C)C)cc3)c(OC)cc(OC)c12 (centres undefined),0,8,8,-4,3,3
CN(C)CCOCCOc1ccccc1-c1ccccc1,1,-12,28,-8,18,-14
O=C(Nc1nnc([C@H]2C[C@H](O)[C@@H](CO)O2)s1)c1cccc(Oc2ccccc2)c1,0,9,-17,1,0,25*
O=C1CCC(=O)N1c1nc2n(n1)C(c1ccccc1)C=C(c1ccc(Br)cc1)N2 (centres undefined),1,4,6,-2,1,3
CCn1c(CC(=O)Nc2ccc(F)cc2)nnc1SCC(=O)Nc1nnc(C)s1,1,12,13,-1,-12,-9
Cn1cccc1C(=O)NCC(c1ccc(F)cc1)N1CCOCC1 (centres undefined),0,26*,-6,1,-25,-14
O=C(CN1CCCCCC1)NN(Cc1ccccc1)c1ccccc1,1,-23,17,-8,56*,1
CCN1C/C(=C/c2ccc(OC)c(O)c2)C(=O)/C(=C/c2ccc(OC)c(O)c2)C1,0,-1,-6,0,14,-8
Fc1ccc2[nH]c3c(NCc4ccccc4)ncnc3c2c1,19*,-4,-23,2,23,34*
O=C(O)c1ccc2c(=O)n(-c3ccc(F)cc3)c(=S)[nH]c2c1,0,23,14,-1,38*,-7
